# Publication PMC4336329 (PLoS ONE, 2015)
# Screen size: about 310,000 compounds; about 14,000 (4.5%) showed an effect of 50% or more. The effect is printed as a negative number. The full list was thinned out, with strong results kept by preference.
# Target: human ether-à-go-go-related gene (hERG) potassium channel (human, UniProt Q12809)
# Assay: primary screen, population patch clamp on CHO cells stably expressing hERG; higher = less effect of the substance
# 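Further: peak tail current of the secondary pulse compared with the same well before compound.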
# human ether-à-go-go-related gene (hERG) potassium channel, sequence (Q12809 whole entry, looked up): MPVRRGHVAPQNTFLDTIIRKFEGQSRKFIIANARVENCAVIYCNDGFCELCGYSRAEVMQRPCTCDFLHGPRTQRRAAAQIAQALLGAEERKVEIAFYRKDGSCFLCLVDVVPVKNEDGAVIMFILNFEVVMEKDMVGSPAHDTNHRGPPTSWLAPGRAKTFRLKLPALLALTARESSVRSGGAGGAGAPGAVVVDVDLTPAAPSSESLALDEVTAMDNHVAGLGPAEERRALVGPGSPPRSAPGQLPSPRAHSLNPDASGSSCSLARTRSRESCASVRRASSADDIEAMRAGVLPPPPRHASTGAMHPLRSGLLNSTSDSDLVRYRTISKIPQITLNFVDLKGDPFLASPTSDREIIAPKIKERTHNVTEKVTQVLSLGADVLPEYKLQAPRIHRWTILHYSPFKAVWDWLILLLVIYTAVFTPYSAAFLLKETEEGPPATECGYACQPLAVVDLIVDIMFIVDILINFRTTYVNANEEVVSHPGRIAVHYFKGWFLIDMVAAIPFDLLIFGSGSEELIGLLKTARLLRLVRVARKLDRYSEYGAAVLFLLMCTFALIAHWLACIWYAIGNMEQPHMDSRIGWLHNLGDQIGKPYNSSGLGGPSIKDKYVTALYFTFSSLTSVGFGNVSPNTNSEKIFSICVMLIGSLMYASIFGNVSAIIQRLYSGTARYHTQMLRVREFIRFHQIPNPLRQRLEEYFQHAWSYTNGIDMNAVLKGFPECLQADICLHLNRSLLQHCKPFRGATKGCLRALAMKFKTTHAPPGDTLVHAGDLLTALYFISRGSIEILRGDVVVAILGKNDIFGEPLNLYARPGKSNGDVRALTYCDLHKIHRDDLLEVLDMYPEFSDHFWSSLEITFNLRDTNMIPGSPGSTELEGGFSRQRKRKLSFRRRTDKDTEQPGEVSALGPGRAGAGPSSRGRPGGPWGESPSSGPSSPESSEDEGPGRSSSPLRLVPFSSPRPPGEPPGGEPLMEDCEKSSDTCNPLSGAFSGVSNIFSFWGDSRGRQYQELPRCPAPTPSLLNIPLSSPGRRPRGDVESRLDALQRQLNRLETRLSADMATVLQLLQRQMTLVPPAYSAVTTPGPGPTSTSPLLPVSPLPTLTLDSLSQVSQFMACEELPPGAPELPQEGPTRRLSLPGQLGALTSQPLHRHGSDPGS
row,SMILES,"hERG current change (%, negative = inhibition) at 10uM [%]"
1,CC1CCCC(NC(=O)COC(=O)CN2C(=O)C3CCCCC3C2=O)C1C (stereo not drawn),10.3
2,NNC(=O)CCN1CCN(C(c2ccccc2)c2ccccc2)CC1,-7.7
3,CCOc1ccc(Cn2ccnc2CCl)cc1[N+](=O)[O-],-33.2
4,CCCn1c(CN2CCN(C)CC2)nc2ccccc21,-9.68
5,O=C(NC1CCCC1)C(c1ccc(Cl)cc1)N1CCN(C2CCCCC2)CC1 (stereo not drawn),-59.3
6,CN1CCC(OC(=O)Cc2ccc(Cl)cc2)CC1.Cl,-11
7,CCOC(=O)[C@H]1[C@H]2COc3cc(OC)ccc3[C@@H]2N2C(=O)CN(Cc3ccccc3)C(=O)[C@@]12C,-8.34
8,COC(=O)c1cc(NC(=O)CCc2c(C)nc3ncnn3c2C)cc(C(=O)OC)c1,-36.1
9,Fc1cccc2sc(Nc3nnc(-c4ccccc4)o3)nc12,20.5
10,CCOc1cc2oc(=O)c3c(c2cc1Cl)CCC3,7.75
11,CCOC(=O)C1CCCCN1Cc1ccc(C(F)(F)F)cc1 (stereo not drawn),7.75
12,O=C(CCC(F)(F)F)N1CCC(CO)(CCc2ccccc2)CC1,-12
13,Cc1ccc(OCc2nnc(NC(=O)c3ccco3)s2)cc1,6.86
14,Cc1ccc(C(=O)N/C(=C\c2ccco2)C(=O)NCCN2CCCCC2)cc1C,-60.1
15,O=CN1CCN(C(C(=O)NC2CCCC2)c2ccc(Cl)cc2)CC1 (stereo not drawn),-14.8
16,CCc1ccc(NC(=O)NCCCN2CCCC2=O)cc1,0.255
17,Cc1ccc(CNC(=O)CNC(=S)N(Cc2ccccc2)Cc2cccnc2)cc1,-19.8
18,CC(O)(C#CCN1CCCCC1)c1ccccc1 (stereo not drawn),1.9
19,COc1ccc(OC)c(/C=N/NC(=O)CCN2CCN(C(c3ccccc3)c3ccccc3)CC2)c1,-2.39
20,O=C(CCCSc1nc2ccccc2c(=O)[nH]1)c1ccc(F)cc1,3.3
21,CCOC(=O)CC1(c2ccc(OC)c(OC)c2)C(=O)c2ccccc2C1=O,-1.97
22,C(=N\N1CCN(Cc2cccc3ccccc23)CC1)/c1cccnc1,-1.95
23,CCN1C(=O)C(CC(=O)Nc2ccc(F)cc2)N(CCc2ccc(OC)cc2)C1=S (stereo not drawn),-0.637

row,SMILES,"hERG current change (%, negative = inhibition) at 10uM [%]"
1,CC(=O)O.CN1CCCC(CN2c3ccccc3Sc3ccccc32)C1 (stereo not drawn),-28.4
2,CCCCN(CCCNC(=O)C1CCN(S(=O)(=O)CC)CC1)c1ccccc1,-51.1
3,COc1ccc(CCNC(=O)COC(=O)/C=C/c2ccc(OC)c(OC)c2)cc1,-16
4,O=C(c1cccc(Cl)c1)N1CCN(Cc2ccccc2F)CC1,10.1
5,COc1ccc(Cc2nc(C(=O)Nc3ccc(Cl)cc3)cs2)cc1,-42.8
6,COc1ccc(NC(=O)CN(C)C(=O)c2ccc3c(c2)NC(=O)CS3)cc1,-10.2
7,COc1ccccc1CN1CC(C(=O)N(C)CCOc2ccccc2)CCC1=O (stereo not drawn),-9.29
8,CC(C)NS(=O)(=O)c1ccc(CCC(=O)Nc2ccc3c(c2)OCO3)cc1,1.66
9,Cc1ccc(-n2nc3c(c2NC(=O)c2ccco2)CS(=O)C3)cc1 (stereo not drawn),-8.69
10,O=c1cc(-c2ccncc2)oc2c1ccc1ccccc12,-4.57
11,CCc1cccc(NC(=O)CCS(=O)(=O)c2cc3c(cc2C)NC(=O)CO3)c1,-14.1
12,CCNC(=O)N1CCN(CCCC(c2ccc(F)cc2)c2ccc(F)cc2)CC1.Cl,-82.3
13,CCOC(=O)c1c(CN2CCN(CCO)CC2)n(C)c2cc(Br)c(OC)cc12,-11.3
14,O=c1nc2ccccc2c2n1CC(CN1CCN(c3ccc(F)cc3)CC1)N2 (stereo not drawn),-68.6
15,CN(C)Cc1c(O)ccc2occ(C(=O)c3ccc(F)cc3)c12,-69.6
16,CCCc1ccc(OCC(O)CN2CCN(c3ccccn3)CC2)cc1.Cl (stereo not drawn),-63.6
17,COC(=O)Cc1ccc(NC(C)=O)cc1,8.79
18,Cc1cc(C)n2cc(CSc3ccccn3)nc2n1,13.6
19,Cc1ccc(C(=O)N/C(=C/c2cccc([N+](=O)[O-])c2)C(=O)NC(C)C)cc1,-51.8
20,COc1cccc(CC2(CO)CCCN(C/C=C/c3ccccc3OC)C2)c1 (stereo not drawn),-73.2
21,CCOC(=O)C1=C(CN2CCN(C(=O)c3ccco3)CC2)NC(=O)NC1c1ccc(OC)cc1 (stereo not drawn),-64.9
22,COc1ccccc1CNC(=O)CNC(=O)[C@@H]1Cc2ccccc2CN1,1.14
23,O=C(CSc1ncccn1)Nc1ncc(C(F)(F)F)cc1Cl,47.2

row,SMILES,"hERG current change (%, negative = inhibition) at 10uM [%]"
1,O=C(NCCN1CCN(Cc2ccccc2)CC1)c1ccc(CS(=O)(=O)c2ccc(Br)cc2)o1,-79.8
2,CC(=O)Nc1cccc(NC(=O)CSc2nc(=O)n(CCCN3CCOCC3)c3c2CCC3)c1,0.499
3,COc1ccc(Cn2c(=O)[nH]c3cc(OC)c(OC)cc3c2=O)cc1,7.17
4,Cc1ccsc1C(=O)C1CCCN(Cc2cnn(C(C)C)c2)C1 (stereo not drawn),-56.4
5,CS(=O)(=O)Nc1ccccc1C(=O)NCC1(N2CCCCC2)CCCCC1,-8.32
6,O=C(CSC1=NS(=O)(=O)c2cc(Cl)ccc2N1)NCCc1ccccc1,15.4
7,Cc1nc(-c2ccc(S(=O)(=O)N3CCOCC3)cc2)cs1,12.8
8,CCCN(CC1CC1)C(=O)COC(=O)c1oc2ccc(OCC)cc2c1C,-27.8
9,CCCN(Cc1nnc(-c2ccccc2Cl)o1)C(=O)c1oc2ccccc2c1C,-13.1
10,O=C(NC1CCCCCCC1)c1ccc(F)cc1,4.61
11,N#Cc1ccc(N2CCCNCC2)nc1,-88.5
12,CCCc1cc(=O)oc2cc(C)cc(OC(C)C(=O)NCc3ccccn3)c12 (stereo not drawn),-8.3
13,COc1cc(C(=O)Nc2ccc3c(c2)ncn3C(C)(C)C)cc(OC)c1OC,9.04
14,Cc1ccc(-c2ccc(=O)n(CCC(=O)NCc3ccccn3)n2)cc1,-61
15,CCC(C)c1ccc(NC(=O)COc2c(F)c(F)c(C(F)(F)F)c(F)c2F)cc1 (stereo not drawn),-57.4
16,Cc1cc(=O)[nH]c2c1c(C)nn2C1CCCCC1,-3.84
17,CN1CCCN(CC(O)COCc2cccs2)CC1 (stereo not drawn),-2.94
18,COC(=O)CSc1ncnc2c(C)csc12,3.11
19,O=C(Nc1ccc(Cl)c(-c2nc3ccccc3[nH]2)c1)c1ccc2c(c1)OCO2,-15
20,Cc1ccc(-n2c(C)cc(/C=N/NC(=O)c3ccncc3)c2C)cc1C,17.3
21,Cc1nnc(SCC(=O)NC2CCCCC2)s1,10.7
22,O=C(Nc1ncc(S(=O)(=O)c2ccc([N+](=O)[O-])cc2)s1)c1cccnc1,-2.29
23,COc1ccc(C(=O)CCN2CCN(c3ccccc3OC)CC2)cc1.Cl,-50.3

row,SMILES,"hERG current change (%, negative = inhibition) at 10uM [%]"
1,O=C(CSc1nnc(-c2cccs2)n1-c1ccccc1)NCc1ccc2c(c1)OCO2,-43.7
2,CC(C)NC(=O)CN(Cc1ccc2c(c1)OCO2)C(=O)CCC(=O)Nc1ccccn1,1.7
3,CCOC(=O)C1CCCN(Cc2cc(OC)c(O)c(OC)c2)C1 (stereo not drawn),-2.31
4,COc1ccc(C(=O)NCC(C)NC(=O)c2ccc(OC)c(OC)c2)cc1OC (stereo not drawn),13.8
5,O=C(CSc1ncnc2[nH]ncc12)Nc1nc(-c2ccc(F)c(F)c2)cs1,44.7
6,CCc1ccc(CNC(=O)C2CCCN(c3nn4c(=O)cc(C)nc4s3)C2)cc1 (stereo not drawn),-36.2
7,O=C(COC(=O)CCc1c[nH]c2ccccc12)NCc1ccc2c(c1)OCO2,13.2
8,Cc1ccc(C(CCNC(C)c2cccs2)c2ccco2)cc1 (stereo not drawn),-57.1
9,O=C(COc1ccc(Br)cc1)N1CCCCCC1,-22.9
10,O=C(NCCc1ccc(F)cc1)NC12CC3CC(CC(C3)C1)C2,-13.4
11,COc1ccc(OCC(=O)Nc2ccc3c(c2)nc(CCN2CCOCC2)n3C)cc1,-41
12,COc1ccc(-c2cc(C3CCN(Cc4ccc([N+](=O)[O-])cc4)CC3)[nH]n2)cc1,-73
13,c1coc(CNCCCN2CCOCC2)c1,-0.128
14,Cn1cnnc1SCC(=O)NC1CCCN(Cc2ccc(Cl)cc2)C1 (stereo not drawn),-0.412
15,O=C(CCn1nnc2ccccc21)Nc1nnc(-c2ccccc2F)s1,3.13
16,COc1cc2c(cc1OC)CN(CC(=O)Nc1ccc(F)cc1)CC2,-7.62
17,CC(C)(C)c1cc(-c2n[nH]c(=S)n2-c2ccc(Cl)cc2)n[nH]1,17.3
18,C/C=C/c1ccc(OCC(=O)Nc2cc(S(=O)(=O)N3CCOCC3)ccc2N2CCCC2)c(OC)c1,3.81
19,O=C1c2ccc3c4c(ccc(c24)C(=O)N1c1cccc(O)c1)C(=O)N(c1cccc(O)c1)C3=O,8.86
20,CCN(CC)CCOc1ccc2c(c1)C(=NO)c1cc(OCCN(CC)CC)ccc1-2.Cl,-16.4
21,COc1ccc(CNC(=O)CN(C(=O)c2csnn2)c2cccc3c2CCCC3)cc1,-14.9
